Most compounds without a hit are left out; they make up all but 1.6% or so of the library.
KCNQ2 block: inhibitors of rat KCNQ2 potassium channel; O88943; CHO-K1 KCNQ2, FluxOR thallium flux, 20 min; hits give low values; B-score at 10 µM; actives 1.1% (n = 310,000); AID 2156;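 active = fluorescence ratio B-score at most minus 3 library SDs, with starting brightness B-score within 2 library SDs, cut at about -5.5 in these data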
Target sequence (O88943 whole entry, looked up): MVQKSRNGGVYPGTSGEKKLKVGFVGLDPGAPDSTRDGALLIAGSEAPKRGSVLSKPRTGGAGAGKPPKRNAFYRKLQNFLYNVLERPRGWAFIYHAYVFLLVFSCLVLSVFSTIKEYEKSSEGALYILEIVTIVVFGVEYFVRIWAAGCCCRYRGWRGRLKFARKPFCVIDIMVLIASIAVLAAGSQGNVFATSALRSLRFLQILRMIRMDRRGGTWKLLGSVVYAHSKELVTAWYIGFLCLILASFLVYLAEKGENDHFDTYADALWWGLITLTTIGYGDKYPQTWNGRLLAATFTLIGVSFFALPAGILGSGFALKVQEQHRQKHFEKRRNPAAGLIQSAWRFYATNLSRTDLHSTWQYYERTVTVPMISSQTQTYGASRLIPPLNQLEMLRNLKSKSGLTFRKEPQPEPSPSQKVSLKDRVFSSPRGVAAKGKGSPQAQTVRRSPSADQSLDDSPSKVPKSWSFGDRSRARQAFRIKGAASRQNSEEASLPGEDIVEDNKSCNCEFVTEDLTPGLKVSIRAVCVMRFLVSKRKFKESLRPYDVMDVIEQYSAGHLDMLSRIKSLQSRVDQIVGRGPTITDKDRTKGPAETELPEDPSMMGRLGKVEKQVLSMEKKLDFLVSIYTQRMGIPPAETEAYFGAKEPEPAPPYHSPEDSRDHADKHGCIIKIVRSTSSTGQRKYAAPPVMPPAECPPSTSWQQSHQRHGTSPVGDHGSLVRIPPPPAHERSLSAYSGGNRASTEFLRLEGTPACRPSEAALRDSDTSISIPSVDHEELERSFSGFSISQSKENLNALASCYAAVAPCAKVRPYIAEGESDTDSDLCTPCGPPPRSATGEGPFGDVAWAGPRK
KCNQ2 pot: potentiators of rat KCNQ2 potassium channel; CHO-K1 KCNQ2, FluxOR thallium flux fluorescence; hits give high values; B-score at 10 µM; actives 0.54% (n = 310,000);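 active = fluorescence ratio B-score at least 3 SD of library B-scores, with initial fluorescence B-score within 3 of them, cut at about 5.3 in these data; same plate scores as AID 2156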;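 note: B-score of peak minus minimum over baseline fluorescence ratio after K+ and Tl+ stimulus; positive B-score means potentiation of KCNQ2 with more thallium influx and brighter signal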
* hit, by the source's call; i = inactive; nt = not tested or not shown.

SMILES	KCNQ2 block	KCNQ2 pot
Cc1ccc(-n2nc3c(=O)n(C(C)C(=O)NCc4ccccc4Cl)nc(C)c3c2C)cc1 (configuration not stated)	-8.1*	-8.1
COc1ccccc1OCC(=O)N1CCCC(Nc2ccc(C)c(C)c2)C1 (configuration not stated)	i	nt
CCCOc1ccc(C(=O)OCCN2CCCCC2)c(O)c1	i	0.06
CCOc1ccc(N(C(=O)CNS(=O)(=O)c2ccccc2)C(CC)C(=O)NCc2ccco2)cc1 (configuration not stated)	i	1.5
COc1cc(OC)cc(C(=O)N2CCN(c3ccc(N4CCOCC4)nn3)CC2)c1	i	nt
Cc1ccc(NC(=O)c2c3c(nc4ccccc24)CCC3)cc1	i	nt
O=C(/C(=C/c1ccc(Cl)cc1)c1nc2ccccc2[nH]1)c1cccs1	-6.3*	-6.3
Cc1cc(NC(=O)CN(C)CCOc2ccccc2)ccc1Br	i	nt
COc1ccc(N(CC(=O)N2CCC(C(N)=O)CC2)S(=O)(=O)c2ccccc2)cc1	i	0.79
COc1ccc(OCCOCCOc2ccc(C)cc2[N+](=O)[O-])cc1	i	nt
O=C(NC1CCCCC1)C(c1cccs1)N(C(=O)Cc1c[nH]c2ccccc12)c1ccc(F)cc1 (configuration not stated)	-6.8*	-6.8
Cc1nnc(SC/C=C/c2ccccc2)n(N)c1=O	i	1.5
NNC(=O)[C@H](Cc1ccccc1)NC(=O)Nc1ccc2c(c1)OCCO2	i	nt
O=C(COCCOCC(=O)N(c1ccccn1)C1CCCCC1)N(c1ccccn1)C1CCCCC1	i	0.07
CC(C)Oc1ccc(/C=N/NC(=O)c2nnn(-c3nonc3N)c2CN(C)c2ccccc2)cc1	i	0.36
COc1ccccc1C(=O)C1CCCN(C(=O)c2cccc(Cn3cccn3)c2)C1 (configuration not stated)	i	nt
CC1CCCN(C(=O)c2ccc(-c3ccccc3Cl)o2)C1 (configuration not stated)	-7.4*	-7.4
S=C(Nc1ccccc1Cl)N1CCCC(c2ccccc2)=N1	-6.5*	-6.5
O=C(Nc1nncs1)C1CC(=O)N(CCc2ccc(F)cc2)C1 (configuration not stated)	i	nt
COC(=O)[C@H](C)NC(=O)NC1CCCc2ccccc21 (some centres not stated)	-6.5*	-6.5
Cc1nn(Cc2ccccc2)c(Cl)c1C(=O)OCc1nnc(-c2ccc(Cl)cc2)o1	-6.1*	-6.1
Cc1ccc(N(C)S(=O)(=O)c2cccc(C(=O)NCC(c3cccs3)N3CCOCC3)c2)cc1 (configuration not stated)	-6.8*	-6.8
CSc1ccccc1NC(=O)CN(C)Cc1cccc(Cl)c1	i	nt
COC(=O)C1=C(C)N(Cc2ccccc2)C(=NCCCCO)N[C@H]1c1ccccc1	i	nt
COc1cc(NC(=O)C(Cc2ccccc2)n2cccc2)cc(OC)c1 (configuration not stated)	i	nt
SMILES	KCNQ2 block	KCNQ2 pot
CC(C)(C)c1ccc(C(=O)NCCOc2ccccc2)cc1	i	nt
Cc1cc(C(=O)CSc2nc3ccccc3[nH]2)c(C)n1CC1CCCO1 (configuration not stated)	-5.6*	-5.6
CC(C)(C)c1ccc(OCCC(=O)Nc2cccc(S(=O)(=O)N3CCOCC3)c2)cc1	i	1.4
CCC(=O)c1ccc(OCC(=O)N2CCN(c3ncccn3)CC2)cc1	i	1
COc1ccccc1NS(=O)(=O)c1cc(C(=O)NCc2ccco2)ccc1C	i	nt
O=C1c2ccccc2C(=O)N1CC1c2ccccc2CCN1C(=O)C1CCCCC1 (configuration not stated)	-6.9*	-6.9
COc1ccc(C2=NN(C(=O)CSc3nc(=O)n4cccc(C)c4n3)C(c3ccc(C)cc3)C2)cc1 (configuration not stated)	-7.4*	-7.4
O=C(Nc1ccc(C(O)(C(F)(F)F)C(F)(F)F)cc1)c1ccc(Cl)c([N+](=O)[O-])c1	-7*	-7
COCCN1C(=O)/C(=C/c2ccc(Oc3ccc([N+](=O)[O-])cn3)c(OC)c2)SC1=Nc1ccccc1	-6.9*	-6.9
CCN(CC)S(=O)(=O)c1cccc(-c2nnc(SCC#N)n2Cc2ccccc2)c1	-5.7*	-5.7
CCCCc1ccc(NC(=O)CC(C)(C)C)cc1	i	14*
COc1cccc(-c2ccc(NC(=O)C3CCCN(Cc4nccn4C)C3)cc2)c1 (configuration not stated)	i	nt
COc1cccc(-c2nn(-c3ccc(C)cc3)cc2C(=O)N2CCc3cc(OC)c(OC)cc3C2)c1	-6.2*	-6.2
Cc1ccnc(NC(=O)c2ccc(S(=O)(=O)c3ccccc3)cc2)c1	i	1.6
Cc1c(C(=O)N2CCCCC2)c(S(=O)(=O)Nc2ccc(F)cc2F)c(C)n1C	i	2
CC(=O)N/C(=C\c1ccccc1)C(=O)OCc1ccc(F)cc1	i	nt
Cc1cccc(N2CCN(C(=O)Cc3c(C(=O)O)[nH]c4ccc(Cl)cc34)CC2)c1C	i	7*
CC1CCN(C(=O)CCNS(=O)(=O)c2ccccc2)CC1	i	0.15
COc1ccc(CNCc2ccncc2)c(OC)c1	i	1.5
CC(C)Cc1cc(C(C)(C)C)ccc1OC(=S)N(C)C	-7.8*	-7.8
O=C1COc2ccc(S(=O)(=O)N3CCN(c4ccccc4F)CC3)cc2N1	i	0.83
COc1ccc(OCCNC2CCCC2)cc1	i	1.1
CCN(CC)CCNC(=O)CCc1c(C)nc2c(c(C)nn2-c2ccc(C)cc2)c1C	i	nt
CC1CCC(C(C)C)C(OC(=O)COC(=O)c2ccc(N)cc2)C1 (configuration not stated)	i	nt
Cc1nc(N2CCOCC2)c2cc(-c3ccccc3)sc2n1	i	nt
SMILES	KCNQ2 block	KCNQ2 pot
O=C(Nn1cnnc1)c1ccc(Cl)cc1[N+](=O)[O-]	i	nt
COC(=O)c1ccc(CC(=O)c2ccc(O)cc2O)o1	-5.8*	-5.8
CC(=O)c1cccc(Nc2c3c(nc4ccccc24)CCC3)c1	i	nt
CCCCOC(=O)c1ccc(NC(=S)NC(=O)c2c(Cl)cnn2CC)cc1	i	5.2
CC(C(=O)Nc1ccccn1)N1C(=O)c2ccccc2S1(=O)=O (configuration not stated)	i	0.04
COc1ccc(CCN2CC(C(=O)NCCCn3nc(C)cc3C)CCC2=O)cc1 (configuration not stated)	i	nt
CCOC(=O)c1ccc(CC(=O)c2ccc(O)cc2O)o1	i	nt
CCCC1(C(=O)OC)NC(c2ccc(OC)cc2OC)C2C(=O)N(c3cccc(C(C)=O)c3)C(=O)C21 (configuration not stated)	-5.9*	-5.9
Cc1cc(C)n(CC(=O)NC2CCCN(Cc3ccc(Cl)cc3)C2)n1 (configuration not stated)	i	0.48
Cc1cc(C(=O)NCc2ccc3c(c2)OCO3)ccc1[N+](=O)[O-]	i	3.6
Cc1ccccc1OCc1nc2ccccc2c(=O)n1/N=C/c1cccc([N+](=O)[O-])c1	-6.2*	-6.2
CNC(=S)Nc1sc2c(c1C(=O)OC)CCC2	i	5.6*
O=C(NCc1ccco1)c1ccc(Cn2c(=O)c3ccccc3n(Cc3cccc(F)c3)c2=O)cc1	i	nt
O=C(Cc1cccc2ccccc12)Nc1ccc(O)cc1C(=O)O	i	nt
N#CC1(N2CCN(C(=O)c3ccccc3)CC2)CCCCC1	i	nt
CC(C)(C)c1ccc(C(=O)N2CCCC2c2cccs2)cc1 (configuration not stated)	i	nt
